# Screens: PubChem, Broad Institute
# This is a sample that favours compounds with a hit; in the whole collection about 2.2% have one here.
# Calb FLC = C. albicans growth modulation with fluconazole | 0.57% of 300,000 active | C. albicans CaCi-2 (fluconazole-resistant clinical isolate) + fluconazole, Alamar Blue growth, 48 h | growth inhibition, % (concentration not given with the values) | AID 1979;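 active means growth inhibition above about 58% in most replicates, limit read from the data, passing the limit was not always enough; inconclusive means exactly half the replicates above a set limit; inactive means most replicates below a set limit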;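 further: all wells also contain fluconazole at 8 µg/ml as a sub-toxic cotreatment; 0% = median of DMSO wells and 100% = median of geldanamycin control wells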
# PfHsp90 set2 = reduces growth (ATP signal) of yeast expressing P. falciparum Hsp90; S. cerevisiae expressing PfHsp90, BacTiter-Glo ATP, 48 h; yeast lacking PDR1 and PDR3 efflux regulators; inhibition, % at 9.4 µM; 0.32% of 310,000 active;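 active means every replicate shows inhibition above about 80%, whatever the replicate mean, limit read from the data; inconclusive means mean inhibition reaches the set limit but some replicate falls short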;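 further: 0% = DMSO neutral controls and 100% = 20 µM radicicol positive controls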
# CSC inhib = cancer stem cell inhibition; cancer stem cell-like cells viability, luminescence; inhibition, % at 7.5 µM; 1.1% of 300,000 active; in the data active means inhibition above about 75%; inconclusive means no clear call, values can overlap the other calls; tested in HMLE shEcad cells
# Beta apoptosis = beta cell apoptosis inhibition; INS-1E cytokine-induced death, ATP luminescence, 48 h; percent of positive-control rescue, neutral wells zero; protection from apoptosis, % (test concentration not listed); 0.8% of 300,000 active; AID 435005;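 active means Every replicate reaches about 75%, or at least half do and their mean reaches it too, limit read from the data; inconclusive means At least half of replicates reach the limit but their mean does not; inactive means Under half of replicates reach the limit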;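 further: 0% = cytokine-treated negative control wells and 100% = positive control rescue; higher means more ATP so stronger rescue from cytokine killing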
# Shn3 3UTR inh = inhibitors of Schnurri-3 3'UTR reporter in osteoblasts | 0.52% of 360,000 active | inhibition, % at 12.5 µM | AID 588674 | Clone20 osteoblast Shn3 3'UTR firefly luciferase, 24 h;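 active means mean inhibition of at least 75% with every replicate also reaching 75%; inconclusive means mean inhibition at least 75% but some replicate below; inactive means mean inhibition below 75%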;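 further: 0% = median of neutral control wells and 100% = pilot-screen positive control compound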
# Numbers without * were called inactive; ? = inconclusive; / = no result shown; ! = a repeat was not active.
SMILES,Calb FLC,PfHsp90 set2,CSC inhib,Beta apoptosis,Shn3 3UTR inh
Cc1cccc(-c2cc3nc4c(c(N5CCOCC5)n3n2)CCCC4)c1,8.0,19.6,-6.4,1.8,6.7
NC(=O)CC(NC(=O)c1ccc(Br)cc1)c1ccc(NCc2ccc(F)cc2)c([N+](=O)[O-])c1 (configuration not stated),-2.0,-23.3,?,-1.6,4.6
c1ccc(-c2cccc(-c3ccccn3)n2)nc1,100.1*,145.9*,107.0*,81.5*,87.6*
CCc1ccc(/C=C/C(=O)c2cc(Br)ccc(=O)c2O)cc1,93.8*,65.5,9.3,-0.3,13.7
Cc1ccc(S(=O)(=O)NC(=O)Nc2ccc(N(C)C)cc2)cc1,87.2*,10.3,-3.6,5.7,6.2
CSc1ccc(C(O)c2ncc(-c3ccccc3F)[nH]2)cc1 (configuration not stated),/,/,/,/,-42.1
Clc1ccc2nc(-c3cccc(SC4CCCCC4)c3)c(NCc3ccccc3)n2c1,-2.9,-4.4,56.3,30.5,46.5
O=C(c1ccco1)c1coc2c1cc(O)c1ccccc12,31.0,-25.9,51.9,100.4*,-58.6
c1ccc(Nc2scc(-c3ccccc3)[n+]2Cc2ccco2)cc1,-9.5,-10.2,9.0,0.3,-93.3
Cc1c(C(=O)N(Cc2ccccc2)C(C)C)oc2ccc(S(=O)(=O)N3CCOCC3)cc12,-2.5,-1.4,7.2,90.3*,23.1
CC(C)C(=O)NC(c1cccs1)c1cc([N+](=O)[O-])c2cccnc2c1O (configuration not stated),89.8*,-90.1,104.3*,97.3*,7.8
CCOc1ccccc1N(C(=O)Nc1ccc(Cl)cc1)C1=NCCS1,/,-73.7,83.8*,2.9,8.4
COc1ccccc1N(C1=NCCCS1)S(=O)(=O)c1ccc(C(C)(C)C)cc1,-6.8,/,1.4,2.1,70.3
O=C(/C=C/c1cc(Br)ccc1O)c1ccco1,93.0*,100.6*,?,9.5,12.5
O=[N+]([O-])c1ccc2c(c1)-c1ccccc1C2=NO,/,104.6*,/,/,-8.9
O=C(/C=C/c1c[nH]c2ccccc12)c1cccc2ccccc12,2.5,4.2,87.4*,-1.8,-26.1
Cc1ccc(-c2nc(Nc3ccc(O)cc3)c3ccccc3n2)cc1,0.3,-10.9,73.1,-5.3,14.7
CN(C(=O)CSc1cc(Cl)ccc1Cl)C1CCS(=O)(=O)C1 (configuration not stated),/,/,-13.7,1.3,29.1
CC1=NOC(=O)/C1=C\c1ccc(-c2cccc(Cl)c2)o1,-2.1,-13.6,63.4,-13.0,81.5
Cc1cc(=O)c2cc3nc(-c4cccnc4)oc3c(Br)c2o1,37.9,/,-1.3,-6.6,/
COc1cc(/C=C(\C#N)c2nc3ccccc3[nH]2)ccc1OC(=O)c1ccco1,-1.8,-4.9,16.8,-4.6,-76.1
CCn1nnc2cc(C(=O)Nc3cc(Cl)ccc3C)ccc21,/,-5.5,-2.0,1.8,88.1*
CCOc1ccc(S(=O)(=O)N(CC(=O)NN=C2CCN(C)CC2)c2ccc(C)cc2)cc1,35.6,-13.9,-7.6,-1.8,-10.1
COc1cc2c(cc1OC)C(O)C(O)(CO)C(C(=O)O)C2c1cc(OC)c(OC)c(OC)c1 (configuration not stated),/,12.0,/,/,-18.0
CCCCCCc1ccc(N2C[C@H](Cc3ccccc3)[C@@H](CC(=O)NCc3ccc(OC)cc3)C2=O)cc1,-10.4,48.9,63.6,99.8*,19.0
SMILES,Calb FLC,PfHsp90 set2,CSC inhib,Beta apoptosis,Shn3 3UTR inh
O=C(CCSc1nnc(-c2ccncc2)o1)Nc1ccc(Cl)cc1,4.3,96.4*,11.2,-0.4,-1.1
COc1ccccc1N=c1oc2cc(O)ccc2cc1C(N)=O,?,97.4*,?,16.7,-17.0
O=C(CC1SC(=Nc2ccccc2)N(CCc2ccccn2)C1=O)Nc1ccc(F)cc1 (configuration not stated),-3.9,7.6,-0.4,-9.1,-4.0
N/C(=N\NC(=O)c1ccccc1Cl)c1cc2ccccc2oc1=O,-8.0,4.5,-15.5,-11.2,-28.5
C/C(=N\Nc1cc(C(F)(F)F)ccc1Cl)c1ccccc1O,0.7,13.1,77.2*,13.6,-2.8
Oc1cccc(Nc2ncnc3c2oc2ccccc23)c1,90.9*,7.3,39.8,6.6,-81.4
Cc1cccc2sc(NNC(=O)c3cc(-c4cccs4)nc4ccccc34)nc12,84.9*,-98.5,103.2*,/,13.2
Cc1ccc(C(=O)NC(=S)/C=C2\N(C)c3ccccc3C2(C)C)cc1,39.5,-2.3,10.9,93.7*,75.3
CCOC(=O)C1CCN(C(=O)c2ccc3c(=O)n4nc(Nc5cc(C)ccc5C)sc4nc3c2)CC1,88.5*,-15.5,9.0,15.9,0.3
O=c1c(Cc2c(F)cccc2Cl)c(O)ccn1CC1CCCO1 (configuration not stated),-5.8,10.2,19.7,-3.9,6.9
O=CNC(n1cnc2c(N3CCOCC3)ncnc21)C(Cl)(Cl)Cl (configuration not stated),3.1,-21.4,3.0,-0.5,/
C=CC[C@@H]1C=C(C)C[C@H](C)C[C@H](OC)[C@H]2O[C@@](O)(C(=O)C(=O)N3CCCC[C@H]3C(=O)O[C@H](/C(C)=C/[C@@H]3CC[C@@H](O)[C@H](OC)C3)[C@H](C)[C@@H](O)CC1=O)[C@H](C)C[C@@H]2OC,117.0*,/,-6.6,2.5,/
COc1ccccc1NC(=O)c1cccc2c(Br)cccc12,-4.1,-6.9,12.4,/,9.5
Cc1cccc(N/N=C/c2ccccc2O)c1,-38.3,11.7,94.1*,-1.4,-15.0
CCCCCC1CC1C(=O)N/N=C/c1ccc(N(C)C)cc1 (configuration not stated),-27.9,15.2,-0.5,-7.2,89.1*
CCN1C(=O)C(CC(=O)Nc2ccc(OC)cc2)N(CCCN2CCN(c3ccc(F)cc3)CC2)C1=S (configuration not stated),-2.3,29.5,80.9*,7.2,44.9
C=CCn1c(=O)c2ccccc2n2c(SCC(=O)/C(C#N)=C(\C)N)nnc12,-13.4,-9.2,-7.3,-5.6,93.3*!
O=C(COc1ccc([N+](=O)[O-])cc1)NNC(=S)NC(=O)c1ccc(Br)cc1,95.4*,-20.0,26.3,-1.2,-8.2
O=C(NNC(=O)C12CC3CC(CC(C3)C1)C2)c1cnccn1,104.0*,10.1,4.6,0.6,14.5
Cc1cccc(-n2ncc3c(N4CCCc5ccccc54)ncnc32)c1,-6.0,/,76.3*,2.1,-21.8
CC(C)C(=O)Nc1nnc(SCC(=O)NC2CCCC2)s1,1.4,-11.0,-9.5,-1.6,10.8
O=c1c(F)cn(C2CCCO2)c(=O)n1Cc1c(F)cccc1Cl (configuration not stated),106.9*,-14.8,6.0,-5.5,-21.5
Cc1cccc(NC(=O)CN2CCN(C(=O)CN3C(=O)NC4(CC(C)CC(C)(C)C4)C3=O)CC2)c1C (configuration not stated),/,/,/,/,51.3
O=C(Nc1ccccc1)Nc1cccc2ccccc12,-18.1,8.5,3.1,6.3,17.4
O=C(NCCCN1CCOCC1)c1ccc(Sc2ccccc2Cl)c([N+](=O)[O-])c1,-9.8,-21.1,52.2,11.9,10.6
CN(C)S(=O)(=O)c1ccc(N=Cc2c(C(F)(F)F)[nH]n(C)c2=O)cc1,3.5,/,-14.3,-7.3,-2.2
